Source: PubChem
Rows were chosen to be rich in hits. Some 1.2% of all compounds tested hit in one or more screens of this group.
BioA inh: blocks M. tuberculosis BioA enzyme activity. purified M. tuberculosis BioA enzyme, plate reader. inhibition, % at 9.99 µM. actives 0.096% (n = 360,000); in the data active means inhibition above about 40%; inconclusive means no clear call, values can overlap the other calls
Vc quorum ag-1: quorum light induction in luxS cqsA deficient V. cholerae; V. cholerae BH1578 lux reporter, luminescence, 6 h; activation, % at 18.7 µM; actives 0.16% (n = 350,000); in the data active means activation mostly above about 9.7%, no sharp cut-off; inconclusive means no clear call, values can overlap the other calls; inactive means mostly below about 3.7%
TcdB inh: blocks C. difficile toxin B glycohydrolase activity; P18177; TcdB glycohydrolase enzymatic assay, plate reader; inhibition, % at 9.99 µM; actives 0.24% (n = 350,000); AID 652162; in the data active means inhibition above about 10%
DUSP3 inh: DUSP3 (human) phosphatase inhibition | recombinant VHR phosphatase, pNPP absorbance | P51452 | inhibition, % at 13.3 µM | actives 0.52% (n = 290,000); in the data active means inhibition above about 50%
Target sequence (P51452 whole entry, looked up): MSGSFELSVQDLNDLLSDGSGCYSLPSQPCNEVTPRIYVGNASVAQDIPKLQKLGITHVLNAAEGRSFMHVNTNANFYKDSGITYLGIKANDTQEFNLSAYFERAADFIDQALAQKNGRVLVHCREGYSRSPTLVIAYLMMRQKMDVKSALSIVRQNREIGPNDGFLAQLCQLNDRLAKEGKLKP
PfHsp40 rescue: rescue of PfHsp40-mediated yeast toxicity. AID 504582. growth rescue, % at 12.5 µM. S. cerevisiae expressing PfHsp40, growth rescue, ATP luminescence. actives 0.68% (n = 340,000); in the data active means growth rescue above about 28%, passing the limit was not always enough; inconclusive means no clear call, values can overlap the other calls;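 further: yeast W303a lacking pdr1 and pdr3 grown in galactose medium; growth measured after three days at 30 °C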
Y pestis TopoI: blocks Yersinia pestis topoisomerase I activity. Y. pestis Topo-I cleavage product accumulation, plate reader. actives 0.064% (n = 360,000). activity, % at 10 µM. AID 504884; in the data active means activity above about 50%, passing the limit was not always enough; inconclusive means no clear call, values can overlap the other calls
Vc quorum ag-2: quorum light induction in BH1578 reporter strain | shares compounds with Vc quorum ag-1 | activation, % at 50 µM | 620 tested, under 10 active | AID 602243 | V. cholerae BH1578 lux reporter, luminescence, 6 h; call rule not given here
HeLa tox: cytotoxicity in HeLa cells at 24 hours; activity change, negative = cytotoxicity, % at 35 µM; HeLa viability, CellTiter-Glo ATP luminescence; 25 tested, under 10 active; shares compounds with Vc quorum ag-1;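 active means signal drop with fitted half-maximal concentration at or below twice the highest valid dose; inconclusive means flat curve with 30 to 70% loss, or poor fit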
Of the large screens only hits and unclear results are named; the others gave an inactive call (follow-up assays come after a bar, where shown).

CCS(=O)(=O)N1CCN(C(=O)CCC2CCCC2)CC1	Vc quorum ag-1 28 (no result: TcdB inh) | Vc quorum ag-2 inactive
CCCc1ccc2oc(C(=O)N(Cc3ccncc3)CC3CCCO3)c(C)c2c1 (stereo not drawn)	none | Vc quorum ag-2 inactive
O=C(O)c1cccc(Nc2ncnc3c2cnn3-c2ccccc2)c1	Vc quorum ag-1 17 (no result: TcdB inh) | Vc quorum ag-2 inactive
CCOc1ccc(Nc2nc3c(c(=O)[nH]2)CCCC3)cc1	Vc quorum ag-1 145 (no result: BioA inh, TcdB inh) | Vc quorum ag-2 inactive
COc1ccc(CCNC(=O)c2ccc(Cl)cc2Cl)cc1	Vc quorum ag-1 28 (no result: TcdB inh) | Vc quorum ag-2 inactive
CCOC(=O)c1c(-c2ccccc2)csc1NC(=O)c1nn(CC)cc1Br	none (no result: BioA inh) | Vc quorum ag-2 inactive
CCCn1nnnc1NCc1ccc(N2CCCC2)cc1	Vc quorum ag-1 active (no result: TcdB inh) | HeLa tox inactive
O=C(c1c(F)cccc1F)N(C1CCCCC1)C1CCCCC1	none
Cc1noc(C)c1COc1cccc(C(=O)N(C)Cc2nc3ccccc3c(=O)[nH]2)c1	none (no result: DUSP3 inh)
C#CCOCCOCCOCCNc1nc(N2CCN(C(=O)CCCCCCCCCCNC(=O)[C@@H](CCC(=O)O)n3cc(CCCCCN)nn3)CC2)nc(N2CCN(C(=O)CCCCCCCCCCNC(=O)[C@H](CCCCN)n3cc(C[C@@H](C)CC)nn3)CC2)n1	none (no result: TcdB inh, DUSP3 inh)
O=C(c1ccc(C(=O)N2CCOCC2)nc1)N1CCOCC1	Vc quorum ag-1 17 (no result: TcdB inh) | Vc quorum ag-2 inactive
COc1ccc(-c2nc(CN3CCC(C(=O)N4CCOCC4)CC3)c(C)o2)cc1OC	none
CCC(C)n1cnc2c(=O)oc3ccccc3c21 (stereo not drawn)	Vc quorum ag-1 114 | Vc quorum ag-2 inactive
Cc1cc(C)c2c(C)[nH]nc2n1	none (no result: PfHsp40 rescue)
CCCCCn1nc(C(=O)N(CC(C)C)c2c(N)n(CCCC)c(=O)[nH]c2=O)c2ccccc2c1=O	none (no result: DUSP3 inh) | Vc quorum ag-2 inactive
Cc1nnc(NC(=O)c2cccc(S(=O)(=O)N3CCc4ccccc43)c2)s1	none (no result: TcdB inh) | Vc quorum ag-2 inactive
Cc1nn(CC(=O)Nc2cccc(Cl)c2)c(=O)c2cc(-c3ccccc3)nn12	none (no result: BioA inh)
Cc1ccc(NC(=S)NC2CC3CCCC(C2)N3Cc2ccco2)cc1 (stereo not drawn)	none
COC(C(=O)Nc1ccccc1C(=O)N1CCOCC1)c1ccccc1 (stereo not drawn)	none | Vc quorum ag-2 inactive
O=C(CSc1nnc(CNC(=O)c2ccccc2)o1)c1ccccc1	none
Brc1ccc(C2=Nn3c(nnc3-c3n[nH]c4c3CCC4)SC2)cc1	Vc quorum ag-1 25 (no result: TcdB inh) | Vc quorum ag-2 inactive
CCN(CC)S(=O)(=O)c1ccc(OC)c(N)c1	none
O=C(Nc1nnc(C2CC2)s1)c1cccc(S(=O)(=O)N2CCc3ccccc32)c1	none (no result: TcdB inh) | Vc quorum ag-2 inactive
C=CCn1c(-c2cccc(S(=O)(=O)N(CC)CC)c2)n[nH]c1=S	none
O=C(Nc1ccc(Cl)c(Cl)c1)Nc1ccccc1C(=O)O	none (no result: TcdB inh) | Vc quorum ag-2 inactive
O=C(NC(=S)Nc1cccc2ncccc12)c1ccccc1	none (no result: BioA inh)
CC1=C(C(=O)N(C)C)CC(CC(=O)NCc2cccc3ccccc23)C(=O)N1Cc1ccc(F)cc1 (stereo not drawn)	none (no result: Vc quorum ag-1, DUSP3 inh, PfHsp40 rescue, Y pestis TopoI)
CC(=O)n1nc2nc(C)cc(C)c2c1N	none (no result: BioA inh, TcdB inh)
CCOC(=O)c1sc(=S)n(-c2ccccc2Cl)c1C	none
CCCCn1nnnc1NCc1ccc(N2CCCC2)cc1	Vc quorum ag-1 829 (no result: TcdB inh) | Vc quorum ag-2 inactive
O=C(c1ccc2c(c1)OCO2)N1CC[C@@H]2[C@@H](CO)Nc3ccc(-c4ccc(F)cc4)cc3[C@@H]21	none (no result: Vc quorum ag-1, DUSP3 inh, PfHsp40 rescue, Y pestis TopoI)
C[C@H]1CCC[C@@]2(O[C@@H](CCO)C[C@@H](O)[C@@H]2O)O1	none
COc1ccc(-c2cc3ccc(OC)cc3cn2)cc1	none (no result: DUSP3 inh)
O=C(NC1CCCCC1)C(=O)c1c[nH]c2ccccc12	Vc quorum ag-1 474 | Vc quorum ag-2 inactive
COc1cc(OC)nc(C(NC(=O)C2CCN(Cc3ccc(Oc4ccccc4)cc3)CC2)c2ccccc2C)n1 (stereo not drawn)	none (no result: DUSP3 inh, PfHsp40 rescue)
Cc1ccccc1C(=O)NCCc1nnc(SCC(=O)Nc2nc(-c3ccccc3)cs2)n1C	none (no result: TcdB inh)
O=C1c2ccccc2NC(c2ccc(Cl)cc2Cl)N1Cc1ccccc1 (stereo not drawn)	none (no result: TcdB inh)
O=C(c1cc(-c2cccs2)nn1-c1ccccc1)N1CCN(S(=O)(=O)c2ccccc2)CC1	none (no result: DUSP3 inh) | Vc quorum ag-2 inactive
COCCN(C(=O)C(F)(F)F)C(C(=O)NC1CCCCC1)c1ccco1 (stereo not drawn)	none (no result: TcdB inh)
COC(=O)Cc1c(C)c2ccc(OC(=O)c3ccccc3)cc2oc1=O	none (no result: TcdB inh) | Vc quorum ag-2 inactive
Cc1ccc2nc(SCc3nnc(-c4ccccc4Br)o3)[nH]c2c1	none (no result: TcdB inh) | Vc quorum ag-2 inactive
CNCC(=O)Nc1ccc(Cl)c(C(F)(F)F)c1	none (no result: BioA inh)
CN1CCN(C(c2ccc(C(F)(F)F)cc2)c2cc(Cl)c3cccnc3c2O)CC1 (stereo not drawn)	none (no result: BioA inh, Vc quorum ag-1, PfHsp40 rescue, Y pestis TopoI)
COc1ccc2c(c1)CCC(C)N2S(=O)(=O)c1ccc(C2CNC(=O)C2)cc1 (stereo not drawn)	none (no result: BioA inh) | Vc quorum ag-2 inactive
COc1cc(NC(=O)C2=C(C)OCCS2)c(Cl)cc1C(=O)NCCN(C)C	Vc quorum ag-1 34 | Vc quorum ag-2 inactive
CC(C)CCN1CC(C(=O)N2CCN(c3ccc(F)cc3)CC2)CC1=O (stereo not drawn)	Vc quorum ag-1 17 (no result: TcdB inh) | Vc quorum ag-2 inactive
CN(C)CCN(C(=O)c1cccc2ccccc12)c1nc2cc3c(cc2s1)OCO3	none
COc1ccc(CNC(=O)c2cc(-n3cnnc3)ccc2Cl)cc1	Vc quorum ag-1 25 (no result: TcdB inh) | Vc quorum ag-2 inactive
Cc1nn(-c2ccccc2)c(C)c1NC(=O)COC(=O)c1cc(Br)ccc1O	none (no result: DUSP3 inh) | Vc quorum ag-2 inactive
COC(=O)c1cc(NC(=O)C2CC=CCC2C(=O)O)cc(C(=O)OC)c1 (stereo not drawn)	Vc quorum ag-1 7.6 (no result: TcdB inh) | Vc quorum ag-2 inactive
O=C(NCc1ccco1)c1cc2n(n1)C(C(F)(F)F)CC(c1ccc(Cl)c(Cl)c1)N2 (stereo not drawn)	none (no result: TcdB inh) | Vc quorum ag-2 inactive
COc1cc(C(C[N+](=O)[O-])c2c(N)n(C)c(=O)n(C)c2=O)ccc1O (stereo not drawn)	none (no result: BioA inh)
O=C(Cc1ccc(Cl)cc1)NNC1CC(=O)N(c2ccc3ccccc3c2)C1=O (stereo not drawn)	none
FC(F)(F)c1nnc2sc(-c3cccs3)nn12	Vc quorum ag-1 17 (no result: TcdB inh) | Vc quorum ag-2 inactive
CCOc1cc(N2CCOCC2)c(OCC)cc1NC(=O)COC(=O)C1CCCN1S(=O)(=O)c1ccccc1F (stereo not drawn)	none (no result: DUSP3 inh)
COc1ccc(N2CCN(CC(=O)Nc3c(C)cc(C)cc3C)CC2)cc1	none (no result: TcdB inh) | Vc quorum ag-2 inactive
CC(=O)Nc1ccc(NC(=O)C(C)OC(=O)c2ccc(OCc3c(C)noc3C)cc2)cc1 (stereo not drawn)	none (no result: BioA inh, TcdB inh)
CCN(CC)S(=O)(=O)c1ccc(NC(=O)c2ccc(NS(C)(=O)=O)cc2)cc1	none (no result: TcdB inh)
O=C(CCC1CCCC1)N1CCN(S(=O)(=O)Cc2ccccc2)CC1	none (no result: BioA inh, TcdB inh)
O=[N+]([O-])c1ccc(S(=O)(=O)NCC(c2cccnc2)N2CCc3ccccc32)cc1 (stereo not drawn)	none (no result: DUSP3 inh) | Vc quorum ag-2 inactive
O=C(CNC(=O)c1cccc(S(=O)(=O)N2CCc3ccccc32)c1)Nc1ccc(F)c(F)c1F	none (no result: DUSP3 inh) | Vc quorum ag-2 inactive
